Key:
Experiment in all cases: log2 ratio of Biotin-Ahx-Ub-VS probe labelling (fragment/DMSO); higher = less target engagement (more negative = stronger competition), active = hit call of the paper (q ≤ 0.05, log2 ratio ≤ -1)
Conditions in all cases: compound concentration: 200 uM; treatment time: 3 h
[1] = target: T1, USP42 (UniProt Q9H9J4)
T1 sequence (whole entry): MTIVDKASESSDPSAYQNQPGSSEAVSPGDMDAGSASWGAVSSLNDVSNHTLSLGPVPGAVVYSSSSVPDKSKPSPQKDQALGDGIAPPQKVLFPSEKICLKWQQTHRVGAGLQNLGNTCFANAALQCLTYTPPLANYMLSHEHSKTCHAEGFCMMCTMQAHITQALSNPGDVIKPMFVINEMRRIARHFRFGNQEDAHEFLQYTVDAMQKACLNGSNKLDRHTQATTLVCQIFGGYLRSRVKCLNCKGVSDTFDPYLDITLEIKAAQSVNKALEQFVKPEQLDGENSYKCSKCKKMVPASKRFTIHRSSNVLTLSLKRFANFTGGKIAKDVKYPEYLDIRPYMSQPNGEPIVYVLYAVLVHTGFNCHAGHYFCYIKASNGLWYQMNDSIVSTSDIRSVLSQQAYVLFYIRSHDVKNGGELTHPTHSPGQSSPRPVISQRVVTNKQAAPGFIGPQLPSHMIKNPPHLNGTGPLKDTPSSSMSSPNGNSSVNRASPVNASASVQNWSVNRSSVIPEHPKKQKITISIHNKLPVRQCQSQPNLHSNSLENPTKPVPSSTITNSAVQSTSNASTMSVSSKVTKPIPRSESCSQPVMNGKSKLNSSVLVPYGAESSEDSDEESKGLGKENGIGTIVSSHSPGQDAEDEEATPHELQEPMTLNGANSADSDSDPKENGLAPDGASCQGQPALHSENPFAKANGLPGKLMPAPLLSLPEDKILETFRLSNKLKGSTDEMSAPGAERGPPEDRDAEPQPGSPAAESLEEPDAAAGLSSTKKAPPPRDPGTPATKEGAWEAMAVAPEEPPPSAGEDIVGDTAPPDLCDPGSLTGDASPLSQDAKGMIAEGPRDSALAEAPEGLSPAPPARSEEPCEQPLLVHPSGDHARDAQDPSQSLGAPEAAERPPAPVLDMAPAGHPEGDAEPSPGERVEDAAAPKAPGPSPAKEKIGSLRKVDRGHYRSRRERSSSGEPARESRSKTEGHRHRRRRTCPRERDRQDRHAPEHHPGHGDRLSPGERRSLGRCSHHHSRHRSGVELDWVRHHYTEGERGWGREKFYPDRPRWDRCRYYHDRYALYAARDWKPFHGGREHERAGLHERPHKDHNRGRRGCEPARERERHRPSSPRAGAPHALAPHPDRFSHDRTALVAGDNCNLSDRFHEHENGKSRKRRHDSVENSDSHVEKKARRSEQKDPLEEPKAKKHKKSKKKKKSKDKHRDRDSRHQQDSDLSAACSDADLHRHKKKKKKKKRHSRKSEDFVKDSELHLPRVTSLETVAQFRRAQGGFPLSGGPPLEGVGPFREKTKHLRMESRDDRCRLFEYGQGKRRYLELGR
Outline: (§1)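 Each value is an average log2 ratio of fragment to vehicle, tested by unpaired t-test. The underlying Spectronaut label-free quantities were global-median-normalised, and only proteins with ≥2 unique peptides were included. Triplicate HEK293T lysate samples (495 µg) were exposed to fragment at 200 µM or vehicle for 3 h, then to Biotin-Ahx-Ub-VS at 0.5 µM final for 1 h, before NeutrAvidin enrichment of labelled DUBs, LysC and trypsin digestion, and diaPASEF LC-MS/MS.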

[2] = target: USP46 (UniProt P62068)
Outline: as §1

[3] = target: T2, USP47 (UniProt Q96K76)
T2 sequence (whole entry): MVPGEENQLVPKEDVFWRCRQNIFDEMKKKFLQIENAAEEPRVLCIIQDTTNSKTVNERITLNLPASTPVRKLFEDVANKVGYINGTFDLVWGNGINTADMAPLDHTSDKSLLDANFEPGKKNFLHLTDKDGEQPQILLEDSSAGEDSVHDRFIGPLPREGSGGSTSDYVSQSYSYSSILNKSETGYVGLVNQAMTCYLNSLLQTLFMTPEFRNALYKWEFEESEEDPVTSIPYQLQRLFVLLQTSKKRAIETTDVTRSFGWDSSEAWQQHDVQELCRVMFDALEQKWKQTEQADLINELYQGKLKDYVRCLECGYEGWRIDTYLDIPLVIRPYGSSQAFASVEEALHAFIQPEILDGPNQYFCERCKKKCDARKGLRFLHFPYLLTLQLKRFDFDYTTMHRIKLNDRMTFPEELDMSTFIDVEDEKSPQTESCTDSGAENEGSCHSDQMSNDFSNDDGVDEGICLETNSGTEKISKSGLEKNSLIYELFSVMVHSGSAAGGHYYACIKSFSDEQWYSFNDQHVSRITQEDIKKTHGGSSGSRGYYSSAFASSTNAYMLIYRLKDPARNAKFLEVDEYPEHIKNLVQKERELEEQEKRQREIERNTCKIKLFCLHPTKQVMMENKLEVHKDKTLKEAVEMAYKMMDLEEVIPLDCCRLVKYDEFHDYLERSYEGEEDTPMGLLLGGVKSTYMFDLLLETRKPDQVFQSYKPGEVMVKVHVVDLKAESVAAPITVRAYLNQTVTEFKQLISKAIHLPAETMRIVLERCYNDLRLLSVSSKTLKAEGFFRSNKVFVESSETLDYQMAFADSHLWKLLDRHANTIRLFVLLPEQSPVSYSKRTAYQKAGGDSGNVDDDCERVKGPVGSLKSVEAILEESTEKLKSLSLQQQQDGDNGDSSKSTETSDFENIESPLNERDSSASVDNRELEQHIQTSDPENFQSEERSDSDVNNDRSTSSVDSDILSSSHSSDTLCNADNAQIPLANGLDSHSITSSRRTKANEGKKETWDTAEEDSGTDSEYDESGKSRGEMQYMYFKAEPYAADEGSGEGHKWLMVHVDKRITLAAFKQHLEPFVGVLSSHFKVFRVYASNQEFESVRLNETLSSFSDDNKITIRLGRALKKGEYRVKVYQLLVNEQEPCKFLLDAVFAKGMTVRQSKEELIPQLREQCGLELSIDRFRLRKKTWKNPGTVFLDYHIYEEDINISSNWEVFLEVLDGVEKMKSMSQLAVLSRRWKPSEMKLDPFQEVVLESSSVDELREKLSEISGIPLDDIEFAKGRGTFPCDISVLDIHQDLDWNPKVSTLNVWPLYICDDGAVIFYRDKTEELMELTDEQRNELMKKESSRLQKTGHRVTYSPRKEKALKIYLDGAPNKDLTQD
Outline: as §1

[4] = target: T3, USP48 (UniProt Q86UV5)
T3 sequence (whole entry): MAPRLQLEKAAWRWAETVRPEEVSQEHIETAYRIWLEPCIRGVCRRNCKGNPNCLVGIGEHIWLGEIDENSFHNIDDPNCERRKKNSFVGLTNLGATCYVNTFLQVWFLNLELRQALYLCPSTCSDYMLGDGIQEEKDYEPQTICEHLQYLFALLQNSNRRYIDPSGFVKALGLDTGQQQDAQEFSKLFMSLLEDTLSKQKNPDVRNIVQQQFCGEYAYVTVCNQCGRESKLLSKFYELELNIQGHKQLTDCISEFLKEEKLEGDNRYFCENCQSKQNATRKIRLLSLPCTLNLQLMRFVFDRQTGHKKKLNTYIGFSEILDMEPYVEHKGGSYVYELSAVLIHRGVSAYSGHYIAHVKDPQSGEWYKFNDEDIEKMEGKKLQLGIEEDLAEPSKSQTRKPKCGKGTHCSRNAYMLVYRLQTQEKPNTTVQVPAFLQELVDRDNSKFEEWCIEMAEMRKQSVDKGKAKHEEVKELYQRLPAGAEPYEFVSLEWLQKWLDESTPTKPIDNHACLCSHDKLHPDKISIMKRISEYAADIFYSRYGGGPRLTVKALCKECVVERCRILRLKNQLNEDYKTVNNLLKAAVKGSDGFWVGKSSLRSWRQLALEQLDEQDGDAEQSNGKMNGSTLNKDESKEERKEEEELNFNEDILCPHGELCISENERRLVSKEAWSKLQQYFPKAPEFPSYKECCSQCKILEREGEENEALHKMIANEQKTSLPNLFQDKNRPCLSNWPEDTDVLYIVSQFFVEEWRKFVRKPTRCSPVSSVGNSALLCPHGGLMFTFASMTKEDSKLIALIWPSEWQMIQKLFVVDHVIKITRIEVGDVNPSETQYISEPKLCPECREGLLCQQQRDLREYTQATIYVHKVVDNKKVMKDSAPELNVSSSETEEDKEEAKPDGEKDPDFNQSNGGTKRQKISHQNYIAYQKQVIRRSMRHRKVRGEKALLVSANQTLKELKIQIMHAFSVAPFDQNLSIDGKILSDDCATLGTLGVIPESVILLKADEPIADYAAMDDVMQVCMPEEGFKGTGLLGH
Outline: as §1

[5] = target: T4, USP5 (UniProt P45974)
T4 sequence (whole entry): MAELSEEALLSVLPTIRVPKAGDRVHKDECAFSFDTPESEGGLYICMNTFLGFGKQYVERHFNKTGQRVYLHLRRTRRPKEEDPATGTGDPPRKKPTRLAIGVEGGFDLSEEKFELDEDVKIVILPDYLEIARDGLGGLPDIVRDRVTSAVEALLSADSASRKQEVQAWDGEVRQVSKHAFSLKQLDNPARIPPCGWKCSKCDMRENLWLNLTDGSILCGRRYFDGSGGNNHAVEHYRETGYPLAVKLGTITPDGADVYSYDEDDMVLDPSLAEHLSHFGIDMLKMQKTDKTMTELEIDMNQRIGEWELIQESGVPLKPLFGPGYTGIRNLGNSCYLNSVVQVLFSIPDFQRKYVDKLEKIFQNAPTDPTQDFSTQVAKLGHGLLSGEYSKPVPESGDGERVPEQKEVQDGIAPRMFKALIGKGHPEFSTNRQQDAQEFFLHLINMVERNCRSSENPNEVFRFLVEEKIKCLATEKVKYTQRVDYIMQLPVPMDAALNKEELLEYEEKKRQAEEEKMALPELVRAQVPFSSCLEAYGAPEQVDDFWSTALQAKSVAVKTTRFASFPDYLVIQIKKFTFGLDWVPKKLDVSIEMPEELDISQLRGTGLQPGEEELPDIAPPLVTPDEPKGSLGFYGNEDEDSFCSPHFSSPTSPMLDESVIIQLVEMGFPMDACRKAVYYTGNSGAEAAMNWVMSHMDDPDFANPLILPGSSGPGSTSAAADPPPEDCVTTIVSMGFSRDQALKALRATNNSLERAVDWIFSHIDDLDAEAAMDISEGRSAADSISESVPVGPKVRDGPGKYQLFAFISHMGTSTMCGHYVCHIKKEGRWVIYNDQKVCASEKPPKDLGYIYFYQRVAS
Outline: as §1

[6] = target: USP54 (UniProt Q70EL1)
Outline: as §1

[7] = target: USP7 (UniProt Q93009)
Outline: as §1

[8] = target: T5, USP8 (UniProt P40818)
T5 sequence (whole entry): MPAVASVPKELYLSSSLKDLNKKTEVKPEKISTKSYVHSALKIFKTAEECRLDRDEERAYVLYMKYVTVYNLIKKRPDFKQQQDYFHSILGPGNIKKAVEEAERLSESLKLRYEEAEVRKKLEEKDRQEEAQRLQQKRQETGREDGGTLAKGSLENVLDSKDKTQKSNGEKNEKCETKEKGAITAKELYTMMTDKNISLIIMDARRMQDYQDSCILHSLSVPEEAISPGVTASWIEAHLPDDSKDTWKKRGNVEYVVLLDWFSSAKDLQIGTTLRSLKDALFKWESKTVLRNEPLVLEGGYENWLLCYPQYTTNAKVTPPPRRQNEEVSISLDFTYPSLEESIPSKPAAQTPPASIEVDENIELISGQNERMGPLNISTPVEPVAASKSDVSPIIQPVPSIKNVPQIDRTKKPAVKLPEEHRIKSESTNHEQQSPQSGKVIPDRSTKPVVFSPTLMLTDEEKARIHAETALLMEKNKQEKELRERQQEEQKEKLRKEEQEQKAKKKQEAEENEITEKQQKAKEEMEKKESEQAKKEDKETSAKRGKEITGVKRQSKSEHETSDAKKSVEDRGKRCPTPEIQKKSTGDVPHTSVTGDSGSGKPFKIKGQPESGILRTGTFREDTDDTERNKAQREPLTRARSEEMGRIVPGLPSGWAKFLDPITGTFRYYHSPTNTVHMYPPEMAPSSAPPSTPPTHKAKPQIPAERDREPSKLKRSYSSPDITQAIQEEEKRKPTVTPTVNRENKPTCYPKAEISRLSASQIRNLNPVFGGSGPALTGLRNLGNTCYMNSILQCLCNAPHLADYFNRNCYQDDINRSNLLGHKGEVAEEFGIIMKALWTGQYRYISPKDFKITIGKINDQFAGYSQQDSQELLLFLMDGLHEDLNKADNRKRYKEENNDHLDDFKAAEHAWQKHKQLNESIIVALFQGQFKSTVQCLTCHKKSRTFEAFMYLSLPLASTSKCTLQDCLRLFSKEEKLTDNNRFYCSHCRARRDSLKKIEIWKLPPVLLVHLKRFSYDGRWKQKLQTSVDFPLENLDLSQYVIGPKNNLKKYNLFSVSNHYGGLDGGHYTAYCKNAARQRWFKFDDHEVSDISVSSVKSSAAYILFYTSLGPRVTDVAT
Outline: as §1

[9] = target: USP9X (UniProt Q93008)
Outline: as §1

[10] = target: UniProt O00487
Outline: as §1

Measured: log2 ratio of Biotin-Ahx-Ub-VS probe labelling

USP7, sequence (Q93009 whole entry, looked up): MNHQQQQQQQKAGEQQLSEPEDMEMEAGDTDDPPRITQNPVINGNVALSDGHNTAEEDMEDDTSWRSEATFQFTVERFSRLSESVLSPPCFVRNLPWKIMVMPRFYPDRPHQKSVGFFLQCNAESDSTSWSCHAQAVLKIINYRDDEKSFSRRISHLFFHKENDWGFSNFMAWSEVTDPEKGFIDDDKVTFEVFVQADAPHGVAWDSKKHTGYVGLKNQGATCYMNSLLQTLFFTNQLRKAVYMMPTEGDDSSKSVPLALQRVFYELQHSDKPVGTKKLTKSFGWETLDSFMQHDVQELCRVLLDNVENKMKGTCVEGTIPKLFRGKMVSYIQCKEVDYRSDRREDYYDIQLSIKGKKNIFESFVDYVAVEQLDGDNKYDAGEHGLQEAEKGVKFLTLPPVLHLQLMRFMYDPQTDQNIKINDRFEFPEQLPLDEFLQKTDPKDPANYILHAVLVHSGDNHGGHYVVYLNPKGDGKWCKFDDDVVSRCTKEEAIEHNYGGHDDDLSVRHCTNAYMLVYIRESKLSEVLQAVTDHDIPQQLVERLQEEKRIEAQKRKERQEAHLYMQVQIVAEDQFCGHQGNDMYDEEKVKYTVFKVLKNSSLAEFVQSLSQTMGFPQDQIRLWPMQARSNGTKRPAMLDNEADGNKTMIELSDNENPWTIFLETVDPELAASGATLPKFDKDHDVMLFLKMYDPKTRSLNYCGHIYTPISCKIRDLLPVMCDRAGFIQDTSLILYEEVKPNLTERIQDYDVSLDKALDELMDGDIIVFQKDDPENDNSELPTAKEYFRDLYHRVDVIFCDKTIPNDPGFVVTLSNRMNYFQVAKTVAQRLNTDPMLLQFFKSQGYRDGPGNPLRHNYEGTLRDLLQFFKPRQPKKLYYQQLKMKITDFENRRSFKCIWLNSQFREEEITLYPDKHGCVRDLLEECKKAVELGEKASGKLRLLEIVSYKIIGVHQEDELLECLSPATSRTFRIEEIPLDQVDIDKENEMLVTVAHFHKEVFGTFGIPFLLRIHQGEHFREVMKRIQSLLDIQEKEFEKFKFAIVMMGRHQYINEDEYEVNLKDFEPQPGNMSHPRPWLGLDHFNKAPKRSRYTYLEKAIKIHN
USP9X, sequence (Q93008 whole entry): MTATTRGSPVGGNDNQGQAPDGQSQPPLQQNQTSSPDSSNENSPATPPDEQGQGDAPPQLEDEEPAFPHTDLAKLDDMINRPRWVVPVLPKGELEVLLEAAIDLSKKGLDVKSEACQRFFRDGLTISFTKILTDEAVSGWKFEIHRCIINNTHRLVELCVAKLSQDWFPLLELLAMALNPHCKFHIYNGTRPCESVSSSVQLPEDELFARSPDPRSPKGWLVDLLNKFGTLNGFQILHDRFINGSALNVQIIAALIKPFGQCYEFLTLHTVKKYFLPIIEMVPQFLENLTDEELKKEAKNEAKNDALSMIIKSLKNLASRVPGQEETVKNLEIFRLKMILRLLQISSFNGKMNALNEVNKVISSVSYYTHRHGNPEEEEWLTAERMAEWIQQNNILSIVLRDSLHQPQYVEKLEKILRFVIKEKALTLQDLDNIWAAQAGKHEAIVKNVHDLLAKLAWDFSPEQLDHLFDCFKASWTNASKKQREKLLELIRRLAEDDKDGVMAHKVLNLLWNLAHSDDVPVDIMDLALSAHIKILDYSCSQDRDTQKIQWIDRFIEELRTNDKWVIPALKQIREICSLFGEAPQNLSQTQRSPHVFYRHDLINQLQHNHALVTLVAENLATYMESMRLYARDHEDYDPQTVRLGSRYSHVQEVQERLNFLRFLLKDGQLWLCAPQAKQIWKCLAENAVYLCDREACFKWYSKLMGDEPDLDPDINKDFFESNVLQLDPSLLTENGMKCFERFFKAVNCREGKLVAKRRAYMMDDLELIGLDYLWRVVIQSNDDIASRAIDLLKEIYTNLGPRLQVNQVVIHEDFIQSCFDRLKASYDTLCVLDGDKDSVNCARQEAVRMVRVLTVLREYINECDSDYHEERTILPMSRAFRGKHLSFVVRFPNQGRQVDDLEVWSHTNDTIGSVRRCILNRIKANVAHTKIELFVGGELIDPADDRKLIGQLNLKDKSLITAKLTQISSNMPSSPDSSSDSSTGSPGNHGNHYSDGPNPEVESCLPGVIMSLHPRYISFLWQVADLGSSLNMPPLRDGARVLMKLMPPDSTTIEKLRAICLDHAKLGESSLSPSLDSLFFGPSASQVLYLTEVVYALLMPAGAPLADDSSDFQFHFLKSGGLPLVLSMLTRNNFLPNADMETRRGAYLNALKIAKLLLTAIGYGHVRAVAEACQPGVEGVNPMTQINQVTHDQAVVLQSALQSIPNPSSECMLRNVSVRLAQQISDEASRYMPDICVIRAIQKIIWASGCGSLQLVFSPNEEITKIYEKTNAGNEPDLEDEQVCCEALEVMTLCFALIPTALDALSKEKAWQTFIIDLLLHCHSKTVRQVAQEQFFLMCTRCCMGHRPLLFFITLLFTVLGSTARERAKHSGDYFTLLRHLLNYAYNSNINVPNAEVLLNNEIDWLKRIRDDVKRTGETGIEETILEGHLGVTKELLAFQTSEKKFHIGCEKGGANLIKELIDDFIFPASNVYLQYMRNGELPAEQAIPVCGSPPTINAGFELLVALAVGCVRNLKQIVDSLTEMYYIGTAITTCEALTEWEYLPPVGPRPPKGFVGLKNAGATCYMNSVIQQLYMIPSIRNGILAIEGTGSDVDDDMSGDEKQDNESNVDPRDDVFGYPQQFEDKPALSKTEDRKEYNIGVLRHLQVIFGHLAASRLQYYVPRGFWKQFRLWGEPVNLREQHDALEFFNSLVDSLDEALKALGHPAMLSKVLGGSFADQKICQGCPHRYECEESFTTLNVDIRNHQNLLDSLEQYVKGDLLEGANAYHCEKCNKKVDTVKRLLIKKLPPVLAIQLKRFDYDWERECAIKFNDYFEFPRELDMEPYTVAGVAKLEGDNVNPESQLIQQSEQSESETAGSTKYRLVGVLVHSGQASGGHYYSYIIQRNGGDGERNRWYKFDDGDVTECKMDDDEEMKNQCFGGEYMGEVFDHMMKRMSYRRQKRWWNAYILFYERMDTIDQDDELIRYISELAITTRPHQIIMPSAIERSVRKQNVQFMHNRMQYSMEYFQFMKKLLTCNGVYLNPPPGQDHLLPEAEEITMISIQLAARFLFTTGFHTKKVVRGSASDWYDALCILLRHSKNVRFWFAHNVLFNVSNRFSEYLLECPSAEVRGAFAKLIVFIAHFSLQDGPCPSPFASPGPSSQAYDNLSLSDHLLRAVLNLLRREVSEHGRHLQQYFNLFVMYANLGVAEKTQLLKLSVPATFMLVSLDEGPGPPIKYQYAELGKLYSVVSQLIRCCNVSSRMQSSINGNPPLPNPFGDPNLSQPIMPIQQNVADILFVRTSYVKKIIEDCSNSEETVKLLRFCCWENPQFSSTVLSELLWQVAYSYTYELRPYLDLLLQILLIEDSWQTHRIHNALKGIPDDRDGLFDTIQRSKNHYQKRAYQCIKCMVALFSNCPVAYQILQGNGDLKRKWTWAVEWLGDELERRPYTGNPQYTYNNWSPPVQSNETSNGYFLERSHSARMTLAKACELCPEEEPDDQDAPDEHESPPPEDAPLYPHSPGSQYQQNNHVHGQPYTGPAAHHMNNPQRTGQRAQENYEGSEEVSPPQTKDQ
UniProt O00487, sequence (O00487 whole entry): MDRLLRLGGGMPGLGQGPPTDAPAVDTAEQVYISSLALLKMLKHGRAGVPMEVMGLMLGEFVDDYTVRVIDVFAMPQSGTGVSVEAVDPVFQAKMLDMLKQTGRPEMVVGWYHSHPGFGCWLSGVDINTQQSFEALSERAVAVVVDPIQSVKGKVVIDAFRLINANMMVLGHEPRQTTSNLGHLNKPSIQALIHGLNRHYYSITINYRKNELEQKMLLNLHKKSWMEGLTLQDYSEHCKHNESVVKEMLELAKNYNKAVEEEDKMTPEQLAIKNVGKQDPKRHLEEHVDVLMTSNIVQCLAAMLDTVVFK
USP46, sequence (P62068 whole entry): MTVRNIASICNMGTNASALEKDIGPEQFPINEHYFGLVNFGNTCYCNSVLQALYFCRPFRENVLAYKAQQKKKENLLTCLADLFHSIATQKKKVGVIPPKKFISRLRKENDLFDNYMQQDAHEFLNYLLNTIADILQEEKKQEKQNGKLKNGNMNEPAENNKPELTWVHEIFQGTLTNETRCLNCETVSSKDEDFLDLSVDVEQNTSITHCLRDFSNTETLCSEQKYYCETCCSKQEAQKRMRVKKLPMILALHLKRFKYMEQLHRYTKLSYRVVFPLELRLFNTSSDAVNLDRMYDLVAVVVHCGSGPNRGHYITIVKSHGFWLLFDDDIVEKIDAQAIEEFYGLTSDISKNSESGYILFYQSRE

CNC(=O)C1CCN(C(=O)CCl)CC1
inactive: [1] 0.308 | [2] 0.0795 | [3] 0.356 | [4] -0.0361 | [5] -0.203 | [6] 0.32 | [7] -0.171 | [8] -0.00406 | [9] -0.107 | [10] 0.144

Reference: the supplement of paper PMC11732987, “Enantioselective OTUD7B fragment discovery through chemoproteomics screening and high-throughput optimisation” (Communications Chemistry, 2025)
